Bioassay records: PubChem BioAssay, National Center for Advancing Translational Sciences (NCATS)
VACV mCherry inh: qHTS for Stage-Specific Inhibitors of Vaccinia Orthopoxvirus: mCherry Reporter Primary qHTS; 0.63% of 310,000 active; Potency, µM (doses to about 36.5 µM), inactives show at the highest dose activity change, negative = inhibition, actives largely listed as inhibitors; AID 720579, 2013; Vaccinia virus mCherry reporter infection, fluorescence; calls by dose curve; tested in A549 cells; further: potency means the concentration at half of the fitted maximal effect; nearly all actives have a fitted effect of over 35% in size
Lassa entry inh: qHTS for Inhibitors of binding or entry into cells for Lassa Virus; Lassa virus pseudotype entry inhibition, cell reporter; Potency, µM (top dose mostly 37.9 µM), for the others: at the highest dose activity change, negative = inhibition, usual class: inhibitors; 1.2% of 300,000 active; calls by dose curve; tested in HEK293 cells; further: potency means the concentration at half of the fitted maximal effect; nearly all actives have a fitted effect of over 50% in size
Vaccinia Venus: qHTS for Stage-Specific Inhibitors of Vaccinia Orthopoxvirus: Venus Reporter Primary qHTS; 0.46% of 330,000 active; Vaccinia virus Venus reporter expression, fluorescence; AID 720580, 2013; Potency, µM (top dose mostly 36.5 µM), for the others: top-dose activity change, negative = inhibition, most hits filed as inhibitors; calls by dose curve; tested in A549 cells; further: potency means the concentration at half of the fitted maximal effect; nearly all actives have a fitted effect of over 30% in size
MARV entry inh: qHTS for inhibitors of binding or entry into cells for Marburg Virus. Potency, µM (highest dose often 37.8 µM), for the others: at the top dose activity change, negative = inhibition, actives largely listed as inhibitors. Marburg virus pseudotyped entry inhibition, cell reporter. 1.8% of 300,000 active; calls by dose curve; tested in HEK293 cells; further: potency means the concentration at half of the fitted maximal effect
FMDV antiviral: High Throughput Screening for Foot and Mouth Disease Virus Antivirals; FMDV antiviral cell-based qHTS; Potency, µM (series often up to 57.9 µM), for the others: top-dose activity change, negative = inhibition, hits mostly inhibitors; 1.2% of 410,000 active; AID 1159524, 2015; calls by dose curve; tested in HEK293T cells; further: read-out not given here; potency means the concentration at half of the fitted maximal effect; nearly all actives have a fitted effect of over 45% in size
HCMV inh: qHTS Assay for inhibitors of the human cytomegalovirus (HCMV). HFF cells, HCMV-luciferase reporter, 72 h; hits give low values. 4.5% of 410,000 active. AID 1259415, 2018. activity change, negative = inhibition, % at 57.5 µM; in the data active means activity change below about -60%; inconclusive means no clear call, values can overlap the other calls; inactive means above about -39%
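Luciferase read-out from HCMV-luciferase-infected HFFs (MOI 1 PFU/cell) 72 h post infection at 37C; compounds added after 16 h cell attachment; activity normalized between buffer-only basal and Salinomycin (10uM) inhibitor controls.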
Numbers without * were called inactive; ! = not confirmed by another sample; [ ] = remark or other dose. Hits are enriched below; roughly 6.5% of the tested compounds scored in any of these assays. On the % scale 0 is the no-effect control and ±100 the full control effect.

How did CCCNC(=O)c1nnc2n1CCN(C(=O)c1ccc3sccc3c1)C2 do in these assays?
HCMV inh: -8

How did CC1=C[C@]23OC(C)(C)C[C@@]2(C)C[C@H](C)C3=CC1=O do in these assays?
HCMV inh: 18

Results for O=C(Nc1ccccc1O)c1c(O)c2c([nH]c1=O)CCCC2 ?
VACV mCherry inh: 18µM*; Lassa entry inh: inconclusive; Vaccinia Venus: inconclusive; MARV entry inh: inconclusive; FMDV antiviral: -16%; HCMV inh: 93

What do the screens show for `Cn1c(COc2ccccc2Br)nc2ccccc21`?
FMDV antiviral: 54%; HCMV inh: 67

How did CN(C)c1nc2c(N)ncnc2n1C1OC(CO)C(O)C1O (centres undefined) do in these assays?
VACV mCherry inh: -15%; Lassa entry inh: 0%; Vaccinia Venus: -9%; MARV entry inh: 17%; FMDV antiviral: -6%; HCMV inh: -20

Results for Cc1ccc(NC(=O)COC(=O)c2ccccc2-c2nc3ccccc3s2)c(C)c1 ?
Lassa entry inh: -12%; MARV entry inh: 25%; FMDV antiviral: -24%; HCMV inh: -68*

Results for COc1cc2nc(N3CCCN(C)CC3)nc(NC3CCN(Cc4ccccc4)CC3)c2cc1OC ?
VACV mCherry inh: inconclusive; Lassa entry inh: 1.8µM*; Vaccinia Venus: 11µM*!; MARV entry inh: inconclusive

How did CCc1cc(=O)oc2cc3occ(-c4ccc(OC)c(F)c4)c3cc12 do in these assays?
VACV mCherry inh: inconclusive; Lassa entry inh: 5µM*; Vaccinia Venus: -21%; MARV entry inh: inconclusive; FMDV antiviral: inconclusive; HCMV inh: -68*

Results for Cn1cccc1C(=O)NC(=O)COC(=O)c1cc(S(=O)(=O)N2CCCCC2)ccc1Cl ?
VACV mCherry inh: -13%; Lassa entry inh: 2%; Vaccinia Venus: -18%; MARV entry inh: -7%[46.1 µM]; FMDV antiviral: -28%; HCMV inh: -28

Results for Cc1cc(C)c2c(=O)c3c(oc2c1)C(=O)N(Cc1ccc(F)cc1)C3c1cccc(O)c1 (centres undefined) ?
VACV mCherry inh: -28%; Lassa entry inh: -37%[46.1 µM]; Vaccinia Venus: inconclusive; MARV entry inh: inconclusive; FMDV antiviral: -11%; HCMV inh: -66*

How did CCCCN(C)CC(O)Cn1cc(/C=C/C(=O)c2ccc(C)cc2)c2ccccc21 (centres undefined) do in these assays?
VACV mCherry inh: inconclusive; Lassa entry inh: inconclusive; Vaccinia Venus: inconclusive; MARV entry inh: inconclusive; FMDV antiviral: inconclusive; HCMV inh: -98*

How did COC(=O)C1=C(C(=O)OC)C(C(=O)OC)C(C(=O)OC)C(C(=O)OC)(C(=O)OC)C(C(=O)OC)=C1C(=O)OC (centres undefined) do in these assays?
VACV mCherry inh: inconclusive; Lassa entry inh: inconclusive; Vaccinia Venus: inconclusive; MARV entry inh: inconclusive; FMDV antiviral: 40µM*; HCMV inh: 11

How did COc1ccc(C#Cc2cnc3c(c2)C(=O)N([C@H](C)CO)C[C@@H](C)[C@H](CN(C)C(=O)CN(C)C)O3)cc1 do in these assays?
VACV mCherry inh: inactive; Vaccinia Venus: -12%; FMDV antiviral: -6%; HCMV inh: 11

How did COc1cccc(CN2CC(C(=O)N(C)CCCC3CCCC3)CCC2=O)c1 (centres undefined) do in these assays?
FMDV antiviral: -19%; HCMV inh: 0

What do the screens show for `CCOC(=O)CC(NC(=O)C(Cc1ccc(N(CCCl)CCCl)cc1)NC(C)=O)C(=O)OCC` (centres undefined)?
VACV mCherry inh: inactive; Lassa entry inh: inconclusive; Vaccinia Venus: -8%; MARV entry inh: inconclusive; FMDV antiviral: -30%; HCMV inh: -92*

Results for O=C(CN1C(=O)c2ccccc2S1(=O)=O)c1ccc(F)c(F)c1 ?
VACV mCherry inh: inactive; Lassa entry inh: inconclusive; Vaccinia Venus: 0%; MARV entry inh: 10µM*; FMDV antiviral: inconclusive; HCMV inh: inconclusive

Results for CCOc1cc(/C=C2/SC(=Nc3ccccc3)N(Cc3cccnc3)C2=O)ccc1OCC#N ?
VACV mCherry inh: -18%[1.46 µM]; Lassa entry inh: inconclusive; Vaccinia Venus: -26%; MARV entry inh: inconclusive; FMDV antiviral: inconclusive; HCMV inh: -60*

What do the screens show for `COC(=O)CCNC(=O)c1ccc2nc(Cc3ccc(OC)c(OC)c3)oc2c1`?
FMDV antiviral: 24%; HCMV inh: 94

Results for CSc1oc(-c2ccco2)nc1S(=O)(=O)c1ccc(C)cc1 ?
VACV mCherry inh: -25%; Lassa entry inh: 11%[46.1 µM]; Vaccinia Venus: -8%; MARV entry inh: inconclusive; FMDV antiviral: 13%; HCMV inh: -1

How did COc1ccc(NC(=O)N(Cc2cccs2)Cc2cc3cc4c(cc3[nH]c2=O)OCO4)cc1 do in these assays?
Lassa entry inh: -2%; MARV entry inh: 5%

How did O=C(NCc1ccccc1Cl)c1ccc2c(c1)N(Cc1ccccc1)C(=O)c1ccccc1S2 do in these assays?
VACV mCherry inh: -14%; Lassa entry inh: 7%[46.1 µM]; Vaccinia Venus: -9%; FMDV antiviral: -5%; HCMV inh: 1

Results for CCOC1=C2CN(S(=O)(=O)c3ccc(C)cc3)[C@H](c3ccc(CC)cc3)C[C@@H]2N(S(=O)(=O)c2ccc(C)cc2)[C@H](c2ccccc2)C1 ?
VACV mCherry inh: 13%; Vaccinia Venus: -23%; FMDV antiviral: -24%; HCMV inh: -73*

What do the screens show for `CCc1ccc(OCC(=O)Nc2ccc3c(c2)c2ccccc2n3CC)c(Br)c1`?
VACV mCherry inh: -12%; Lassa entry inh: 19%[46.1 µM]; Vaccinia Venus: 2%; MARV entry inh: inconclusive; FMDV antiviral: -20%; HCMV inh: 4

Results for Cc1noc(C)c1CSc1ccccc1C(=O)N1CCN(c2ccccc2)CC1 ?
VACV mCherry inh: -18%; Lassa entry inh: 10µM*; Vaccinia Venus: -11%; MARV entry inh: -13%; FMDV antiviral: inconclusive; HCMV inh: -7

How did C=C(C)C(=O)Nc1cccc(C2=NOC3(C2)C[C@H](C(N)=O)N(C(=O)COc2ccc(Cl)cc2)C3)c1 (some centres undefined) do in these assays?
VACV mCherry inh: -10%; Vaccinia Venus: -7%; FMDV antiviral: -13%; HCMV inh: 13

What do the screens show for `O=C(Nc1cccc2ncccc12)c1cc([N+](=O)[O-])ccc1Cl`?
VACV mCherry inh: -14%; Lassa entry inh: 1%[46.1 µM]; Vaccinia Venus: -12%; MARV entry inh: 7%[46.1 µM]; FMDV antiviral: inconclusive; HCMV inh: -88*

Results for CC(=O)c1ccc(-c2cc(F)cc3c2OC(CNC(=O)Cc2cn4ccsc4n2)C3)s1 (centres undefined) ?
VACV mCherry inh: -14%; Vaccinia Venus: 3%; FMDV antiviral: 7%

How did Cc1ccc(NC(=O)c2ccc(=O)[nH]n2)cc1S(=O)(=O)Nc1ccccc1Cl do in these assays?
FMDV antiviral: 41%; HCMV inh: 0

How did COc1ccc(N2CCn3c2nc2c3c(=O)n(CCCc3ccccc3)c(=O)n2C)c(OC)c1 do in these assays?
Lassa entry inh: inconclusive; MARV entry inh: inconclusive; FMDV antiviral: 13µM*; HCMV inh: -90*

Results for CCc1ccc2nc(N=C(N)N)nc(C)c2c1 ?
VACV mCherry inh: inconclusive; Lassa entry inh: -5%; Vaccinia Venus: inconclusive; MARV entry inh: inconclusive; FMDV antiviral: inconclusive; HCMV inh: -87*
